# This is a sample that favours compounds with a hit; in the whole collection about 17% have one here.
# TGFb inhibitor – qHTS for Inhibitors of TGF-b | Potency, µM (top dose mostly 46.1 µM), actives largely listed as inhibitors | HepG2 CAGA-GFP TGF-b/SMAD3 reporter, GFP fluorescence, 18 h; TGF-beta stimulated, 500 pg/mL final | 1.2% of 410,000 active; also: nearly all actives have a fitted effect of over 65% in size
#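 Read-out: total well GFP (ex488/em500-530) summed from mean per-cell fluorescence. Cells: HEPG2 CAGA-GFP, 1% FBS DMEM, 18 h at 37 degrees C with 500 pg/mL final TGF-beta. Unstimulated wells served as the full-inhibition control; stimulated DMSO wells = 0%.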
# DT40 TDP1 CPT – qHTS for Inhibitors of human tyrosyl-DNA phosphodiesterase 1 (TDP1): qHTS in cells in presence of CPT; Potency, µM (highest dose often 46.2 µM), usual class: inhibitors; chicken DT40 Tdp1-/-;hTDP1 cells + 20 nM CPT, ATP luminescence, 48 h; 12% of 420,000 active; also: nearly all actives have a fitted effect of over 55% in size
#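 Cell growth measured by CellTiter-Glo luminescence after a minimum 48 h, 37 C compound exposure with 20 nM CPT in Tdp1-knockout DT40 cells stably expressing hTDP1, seeded 400/well; qHTS titration format.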
# DT40 TDP1 no CPT – qHTS for Inhibitors of human tyrosyl-DNA phosphodiesterase 1 (TDP1): qHTS in cells in absence of CPT; DT40 Tdp1-/- hTDP1 cells, no CPT, ATP luminescence, 48 h; Potency, µM (highest dose often 46.2 µM), actives largely listed as inhibitors; 15% of 420,000 active; AID 686978, 2013; also: nearly all actives have a fitted effect of over 55% in size
#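 Camptothecin absent (DMSO only). Human TDP1-complemented DT40 knockout cells, 400 cells/well, 37 °C for minimum 48 hr; ATP measured via CellTiter-Glo, 30 min dark incubation, luminescence.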
# S2 tox – Viability Counterscreen for Primary qHTS for Inhibitors of ATXN expression. AID 651635, 2014. S2 cells (HEK-293 line with an ATXN2-luciferase reporter) viability, CellTiter-Fluor protease fluorescence, 24 h. 0.49% of 400,000 active. Potency, µM (doses to about 56.7 µM), usual class: cytotoxic; also: nearly all actives have a fitted effect of over 40% in size
# HepG2 tox – qHTS for Inhibitors of TGF-b: Cytotox Counterscreen | HepG2 CAGA-GFP viability, ATP luminescence, 18 h | Potency, µM (series often up to 46.1 µM), hits mostly cytotoxic | 0.76% of 410,000 active | AID 588856, 2011
#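 CellTiter-Glo luminescence gave cytotoxicity after 18 hours at 37 degrees C. The cells were HepG2 CAGA-GFP in 1% FBS DMEM, stimulated with 500 pg/mL TGF-beta after compound addition. %Activity was normalised to no-cell wells (complete cell-killing) and DMSO (no toxicity), and curves were fitted and classified.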
# ATXN2 expr inh – Primary qHTS for Inhibitors of ATXN expression; HEK-293 ATXN2-luciferase reporter, luminescence, 24 h; Potency, µM (highest dose often 57 µM), usual class: inhibitors; AID 1745845, 2022; 0.72% of 360,000 active; also: nearly all actives have a fitted effect of over 55% in size
#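 ATXN2-luciferase reporter cells (luciferase flanked by upstream and downstream ATXN2 gene portions) were treated 24 h at 37 °C with compounds at up to 57 uM. SteadyGlo luminescence gave expression; GF-AFC fluorescence gave viability.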
# A number is an active result; i = inactive; ? = inconclusive; nt = no result given; ! = not active in a repeat; [ ] = remark or other dose. Calls follow the shape of the dose curve; as a rule, active = well fitted curve in the direction sought with a large enough effect; inconclusive = small, poorly fitted or top-dose-only effect, or another doubt; inactive = no such curve, though single readings can be large; an effect the other way counts as inactive or inconclusive.
SMILES,TGFb inhibitor,DT40 TDP1 CPT,DT40 TDP1 no CPT,S2 tox,HepG2 tox,ATXN2 expr inh
CCc1ccn2cc(-c3cc(-c4ccccc4)no3)nc2c1,?,?,18µM,?,10µM,nt
COC(=O)CCC(NS(=O)(=O)OCC(Cl)(Cl)Cl)c1ccccc1 (stereo not given),i,i,?,i,i,i
CCN(CC)S(=O)(=O)c1ccc2[nH]c(=O)[nH]c2c1,i,i,i,i,i,i
CCN(CC)C(=S)SC1CCCCN(C(=O)c2ccc(F)cc2)C1=O (stereo not given),?,i,i,i,i,i
O=C(Nc1nnc(S(=O)(=O)N2CCN(c3ccc(F)cc3)CC2)s1)c1ccco1,i,16µM,?,i,i,i
C/C(=N\N=C1/NC(=O)C(C)S1)c1ccco1 (stereo not given),i,i,i,i,i,i
CC1CCC(C(C)C)C(OC(=O)Cn2c(-c3ccc(F)cc3)[n+](C)c3ccccc32)C1 (stereo not given),8.9µM,2.3µM,2.3µM,?,i,8.9µM
CCc1ccccc1NC(=O)CCc1c(C)nc2cc(-c3ccccc3)nn2c1C,?,?,18µM,i,i,i
CCOC(=O)C1CCN(C(=O)Cn2nc(CC)n3c(cc4occc43)c2=O)CC1,?,?,i,i,i,i
Cc1ccc(-n2nc3c(=O)n(C(C)C(=O)NCc4ccc(Cl)cc4)nc(C)c3c2C)cc1 (stereo not given),?,?,i,i,i,i
COc1cccc(/C=N/NC(=O)c2cc3c(OC)cccc3[nH]2)c1O,?,5.17µM,6.51µM,i,i,?
Cc1ccc2nc(NS(=O)(=O)c3ccc(Cl)cc3)c(Nc3ccc(C(=O)O)cc3)nc2c1,i,i,i,i,i,i
O=C(c1ccncc1)N1CCC2(CC1)CN(c1ccc(-c3ccccc3)cc1)C2,nt,?,7.31µM,nt,nt,nt
COc1cc(C=C2C(=O)OC(C)(C)OC2=O)ccc1OCC(=O)Nc1ccccc1,i,i,i,i,i,nt
Cc1noc(C)c1CSCC(=O)Nc1cc(C(F)(F)F)ccc1N1CCCCC1,i,18.4µM,16.4µM,i,i,i
CC(=O)N(C)c1ccc(N=C2C(=O)Nc3ccccc32)cc1,i,i,i,i,i,i
CC(C)(C)NC(=O)c1cccc(NC(=O)c2ccc(NC(=O)c3ccco3)cc2)c1,?,13µM,?,?,i,i
CCOc1ccccc1NC(=O)Nc1cccc(C(C)=O)c1,i,29µM,i,i,i,i
COC(=O)C[C@@H]1CC[C@@H](NS(=O)(=O)c2ccc(F)cc2)[C@@H](CO)O1,nt,i,i,nt,nt,nt
COc1cc(CCCN2CCNC[C@H]2Cc2ccc(O)cc2)cc(OC)c1OC,i,i,i,i,i,i
Cc1c(Cl)cccc1NC(=O)c1oc2ccc(S(=O)(=O)N3CCCCCC3)cc2c1C,i,?,8.2µM,i,i,i
O=C(Cn1c(C(=O)N2CCN(C3CCCCC3)CC2)cc2sccc21)c1ccccc1,i,?,?,?,i,i
CC(Sc1ccc(S(=O)(=O)N2CCN(C)CC2)cn1)C(=O)Nc1cccc(Cl)c1Cl (stereo not given),i,?,?,i,i,i
CC1(C(=O)Nc2ccccc2Br)CCN1C(=O)Cc1ccccc1Cl (stereo not given),i,i,i,i,i,i
COc1cc(C(C)=O)ccc1Oc1cc(NN2CCCCC2)c([N+](=O)[O-])cc1[N+](=O)[O-],i,23.1µM,?,i,i,i
SMILES,TGFb inhibitor,DT40 TDP1 CPT,DT40 TDP1 no CPT,S2 tox,HepG2 tox,ATXN2 expr inh
COc1ccc(OC)c(NC(=O)c2ccc3c(SCC(=O)O)c4c(nc3c2)CCCC4)c1,i,i,?,i,i,i
CN(CC(=O)Nc1cccc(F)c1)C(=O)c1ccc(S(=O)(=O)N2CCCC2)cc1,i,i,i,i,i,i
CC(C(=O)Nc1ccccc1C#N)N1C(=O)NC2(CCCCCC2)C1=O (stereo not given),i,i,?,i,i,i
Cc1ccccc1NC(=O)CSc1nc2nccnc2c(=O)n1CCc1c[nH]c2ccccc12,?,23µM,12µM,nt,i,nt
Cc1c(C(=O)NCc2ccccc2Cl)sc2nc3n(c(=O)c12)CCCCC3,i,?,26µM,i,i,i
CC(=O)c1ccc(OC(C)C(=O)NCC2(N3CCOCC3)CCCCC2)cc1 (stereo not given),i,?,?,i,i,i
COc1cc(CNc2ncnc3c2ncn3[C@H]2CN(Cc3ccc(C(=O)O)cc3)C[C@@H](CO)O2)cc(OC)c1OC,i,i,i,i,i,i
CCCCOCCCNC(=O)C[C@@H]1C[C@@]2(C(=O)OC)CCCCC=C2N(Cc2cccc3ccccc23)C1=O,nt,?,21µM,nt,nt,?
CC1(C(=O)Nc2ccc3c(c2)OCCO3)CN(S(C)(=O)=O)CC(=O)N1C1CCCCCC1 (stereo not given),nt,i,i,nt,nt,nt
O=C(Nc1ccccc1N1CCCC1)c1ccc([N+](=O)[O-])o1,25µM,23µM,?,?,i,?
S=Cc1ccc(/C=C/c2ccnc3ccccc23)cc1,i,?,?,nt,i,nt
CCc1ccc(CN(C)C(=O)c2cc(COc3ccc(OC)cc3Cl)on2)nc1,?,?,29µM,i,i,i
CN(CC(=O)Nc1cccc(F)c1)CC(=O)Nc1cccc(S(=O)(=O)N2CCCCCC2)c1,?,16.4µM,16.4µM,?,i,nt
NC(=O)CSc1ccc(S(=O)(=O)N2CCOCC2)cn1,i,i,i,i,i,i
Cc1ccc(NC(=O)CCNCc2ccco2)cc1S(=O)(=O)N(C)C,i,i,i,i,i,i
CC(=O)Nc1ccc(-c2ccnc3c2CC(C)(C(=O)Nc2ccc(Cl)c(C(F)(F)F)c2)O3)cc1 (stereo not given),?,15µM,23µM,13µM,i,20µM
CCN(CC)CCn1c(=N)n(CC(O)COc2ccccc2C)c2ccccc21 (stereo not given),nt,8.2µM,2.6µM,nt,i,nt
COc1ccc(C2CC(O)(c3ccccc3)Oc3cc(OC)ccc32)cc1 (stereo not given),17.8µM,?,?,?,12.6µM!,i
C=CCN1[C@@H](C(C)C)COCCS1(=O)=O,i,i,i,nt,i,nt
COc1cccc(Cn2c(=O)c(-c3ccc(Cl)cc3)nc3cnc(N(C)C)nc32)c1,nt,i,i,nt,nt,nt
CCS(=O)(=O)N1CCc2cc(C(=O)NC(C)c3ccccc3)ccc21 (stereo not given),?,?,?,i,i,i
NC(=O)NN=Cc1ccc([N+](=O)[O-])o1,nt,nt,nt,nt,nt,i
Cc1ccc(Cl)cc1N1CCN(Cc2nc3c(c(=O)[nH]c(=O)n3C)n2CCc2ccccc2)CC1,i,16µM,?,?,i,?
CCN1C(=O)CC(CC(=O)N2CCCCC2c2nccs2)(c2ccccc2C)C1=O (stereo not given),nt,i[9.04 µM],i,i,nt,nt

# Screening results deposited in PubChem BioAssay by National Center for Advancing Translational Sciences (NCATS).
